Assay results: PubChem BioAssay (EPA / NIEHS)
Activity calls are given as the source filed them. The calls were made as follows: active = hit-call score of the fitted dose curve at least 0.9, where 1 is the maximum; inactive = score below 0.9.

Read-out: Fatty acid synthase (Homo sapiens) (UniProt P49327)
Assay: LTEA_HepaRG_FASN: Life Technologies and Expression Analysis (LTEA) Assay for Fatty Acid Synthase (FASN) using HepaRG (AID 2283448)
Settings: mRNA level, 48 h; actives raise or lower the signal
Protocol: LTEA_HepaRG is a cell based, multiplexed-readout assay that uses HepaRG, a human liver cell line, with measurements taken at 48 hours after chemical dosing on a 96-well plate.LTEA_HepaRG_FASN is one of 102 assay component(s) measured in the LTEA HepaRG cell culture assay. It is a marker of Steatosis.Data from the assay component LTEA_HepaRG_FASN was analyzed into 1 endpoint. This assay endpoint, LTEA_HepaRG_FASN, was analyzed with bidirectional fitting relative to DMSO as the negative control and baseline of activity. Using a type of inducible reporter, measures of mRNA induction for gain or loss-of-signal activity can be used to understand regulation of transcription factor activity. To generalize the intended target to other relatable targets, this assay endpoint is annotated to the lyase intended target family, where the subfamily is fatty acid synthase.
A total of 1060 chemcials from the ToxCast library were tested in eight-point concentration-response experiments. Cell culture and cytotoxicity assays were conducted at Thermo Fisher Scientific's Custom Services facility (Madison, WI). A single lot of human HepaRG cells (Thermo Fisher Scientific, Frederick, MD) was used for the cell culture experiments. 96-well format collagen type I coated plates of human HepaRG cells were prepared using established methods. Briefly, cryopreserved HepaRG cells were thawed, plated at a density of approximately 100,000 cells/well in HepaRG Thaw, Plate, and General Purpose media (HPRG770, Thermo Fisher Scientific), and incubated for 48 hours. 0.5% DMSO was selected as vehicle control to balance the requisite need of DMSO in HepaRG cultures to maintain differentiation (for example, baseline metabolism, proportions of hepatocytes vs. cholangiocytes), while enabling further hepatic receptor pathway activation (for example, PXR and CAR) in response to chemical exposure. 48 hours after plating, the culture medium was replaced with HepaRG Serum-Free Incudtion Media. Cells were exposed to each test chemical in duplicate and maintained in CO2 incubators for another 48 hours. Chemical plates were thawed to room temperature and 200x concentrations of treatment groups were prepared. 8-point conentration-reponse curves were made with the highest exposure at 100 uM, followed by half-log dilutions, all in 0.5% DMSO. Each test plate contained variouse controls, induction positive controls (1mM phenobarbital), cytotoxicity positive controls ([…] aflatoxin B1), vehicle controls (0.5% DMSO), and total lysis controls (0.5% DMSO). Cell morphology images were taken using an Essen IncuCyte FLR automated microscope, with six 96-well plates imaged in about 24 minutes. Images were captured and exported and JPEG files. Spent culture media was transfered to black-well plates for the LDH assay, and remaining media was sorted at -80 C for later use. Cells were treated with RLT buffer and frozen until shipped for gene expression analysis. Total RNA was isolated from the cell suspension in 75 uL of Buffer RLT (Qiagen, Germantown, MD 20874) by Quintiles/Expression Analysis (Durham, NC) using a custom isolation procedure. Total RNA from each plate well was transferred to a preamplification plate. Fluidigm's 96.96 Dynamic ArrayTM (Fluidigm, Amsterdam, the Netherlands) technology was used for gene expression analyses by quantitative reverse transcription polymerase chain reaction (qRT-PCR, performed by Quintiles/Expression Analysis, Durham, NC)89. Standard TaqManTM Assays (Applied Biosystems/ThermoFisher Scientific, Foster City, CA) were used to assess the expression of 93 genes selected based on their selectivity and sensitivity to important hepatic receptors known to be modulated by environmental chemicals; importance in human hepatocyte functionality; and hepatotoxicity. […]

Chain of Fatty acid synthase (Homo sapiens) (P49327 whole entry, looked up): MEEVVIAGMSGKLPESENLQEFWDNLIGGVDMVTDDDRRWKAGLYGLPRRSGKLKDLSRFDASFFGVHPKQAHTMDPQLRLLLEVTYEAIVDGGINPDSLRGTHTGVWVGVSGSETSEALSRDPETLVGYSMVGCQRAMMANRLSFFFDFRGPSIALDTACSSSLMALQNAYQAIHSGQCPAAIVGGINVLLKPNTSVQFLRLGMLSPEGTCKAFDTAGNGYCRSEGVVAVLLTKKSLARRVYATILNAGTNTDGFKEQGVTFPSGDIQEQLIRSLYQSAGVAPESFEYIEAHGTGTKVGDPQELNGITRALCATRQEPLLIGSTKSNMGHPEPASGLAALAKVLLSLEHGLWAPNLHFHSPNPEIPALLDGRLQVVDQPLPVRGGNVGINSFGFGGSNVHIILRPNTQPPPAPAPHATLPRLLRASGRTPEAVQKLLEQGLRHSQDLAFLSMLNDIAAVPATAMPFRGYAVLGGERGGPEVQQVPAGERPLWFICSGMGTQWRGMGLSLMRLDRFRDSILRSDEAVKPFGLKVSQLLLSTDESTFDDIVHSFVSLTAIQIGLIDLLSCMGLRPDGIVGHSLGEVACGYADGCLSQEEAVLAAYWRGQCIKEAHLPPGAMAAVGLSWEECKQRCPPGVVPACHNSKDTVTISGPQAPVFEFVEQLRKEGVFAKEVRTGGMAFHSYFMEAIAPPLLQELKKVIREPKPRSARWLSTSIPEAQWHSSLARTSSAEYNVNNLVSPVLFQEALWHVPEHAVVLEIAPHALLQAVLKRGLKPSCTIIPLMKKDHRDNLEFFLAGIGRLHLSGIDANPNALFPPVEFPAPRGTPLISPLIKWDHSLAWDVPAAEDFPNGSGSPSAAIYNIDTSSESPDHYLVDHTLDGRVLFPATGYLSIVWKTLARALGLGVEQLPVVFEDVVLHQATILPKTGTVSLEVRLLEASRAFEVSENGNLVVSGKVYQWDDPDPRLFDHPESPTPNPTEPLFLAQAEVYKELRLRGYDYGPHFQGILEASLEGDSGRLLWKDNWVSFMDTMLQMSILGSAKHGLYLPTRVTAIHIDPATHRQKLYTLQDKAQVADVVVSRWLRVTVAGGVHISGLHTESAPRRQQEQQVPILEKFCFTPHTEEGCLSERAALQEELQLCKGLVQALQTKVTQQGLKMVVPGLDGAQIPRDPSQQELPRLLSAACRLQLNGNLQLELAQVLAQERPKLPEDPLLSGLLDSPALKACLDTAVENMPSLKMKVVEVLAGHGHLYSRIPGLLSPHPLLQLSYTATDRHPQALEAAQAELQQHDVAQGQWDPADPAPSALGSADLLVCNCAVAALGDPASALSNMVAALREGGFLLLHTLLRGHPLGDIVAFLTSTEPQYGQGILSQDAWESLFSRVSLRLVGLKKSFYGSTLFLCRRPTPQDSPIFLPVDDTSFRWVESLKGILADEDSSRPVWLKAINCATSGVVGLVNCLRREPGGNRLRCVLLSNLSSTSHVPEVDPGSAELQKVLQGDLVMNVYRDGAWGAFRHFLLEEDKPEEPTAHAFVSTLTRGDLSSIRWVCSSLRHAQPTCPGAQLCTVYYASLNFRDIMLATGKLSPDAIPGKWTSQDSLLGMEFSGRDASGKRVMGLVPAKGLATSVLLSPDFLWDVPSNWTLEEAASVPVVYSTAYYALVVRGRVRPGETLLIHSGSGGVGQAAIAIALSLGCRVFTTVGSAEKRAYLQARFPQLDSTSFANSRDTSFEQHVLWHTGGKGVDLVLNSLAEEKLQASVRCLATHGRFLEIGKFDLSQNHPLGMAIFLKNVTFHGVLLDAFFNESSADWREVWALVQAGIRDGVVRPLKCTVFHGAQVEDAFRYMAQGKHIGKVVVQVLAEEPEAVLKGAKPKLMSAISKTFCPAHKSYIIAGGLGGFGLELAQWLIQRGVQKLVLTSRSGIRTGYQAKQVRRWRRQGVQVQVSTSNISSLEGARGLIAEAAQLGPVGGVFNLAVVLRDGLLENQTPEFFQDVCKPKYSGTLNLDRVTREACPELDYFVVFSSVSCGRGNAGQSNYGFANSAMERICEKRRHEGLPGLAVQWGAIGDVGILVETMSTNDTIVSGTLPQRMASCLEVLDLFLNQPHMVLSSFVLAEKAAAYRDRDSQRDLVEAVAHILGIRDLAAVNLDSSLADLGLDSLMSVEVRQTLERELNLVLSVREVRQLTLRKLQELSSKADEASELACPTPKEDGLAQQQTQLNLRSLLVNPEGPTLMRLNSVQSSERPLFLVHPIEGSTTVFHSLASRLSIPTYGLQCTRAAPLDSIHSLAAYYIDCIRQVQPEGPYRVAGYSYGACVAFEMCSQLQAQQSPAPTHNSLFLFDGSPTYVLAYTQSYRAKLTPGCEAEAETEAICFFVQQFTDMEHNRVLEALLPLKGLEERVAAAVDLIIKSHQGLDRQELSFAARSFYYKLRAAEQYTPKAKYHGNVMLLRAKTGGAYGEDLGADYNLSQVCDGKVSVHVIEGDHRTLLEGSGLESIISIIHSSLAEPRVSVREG

Structure (SMILES)	AC50	outcome
CN(Cc1cnc2nc(N)nc(N)c2n1)c1ccc(C(=O)N[C@@H](CCC(=O)O)C(=O)O)cc1	3.33 µM (active)	
O=C1NS(=O)(=O)c2ccccc21		inactive
CCCCC=O		inactive
OCC(CO)(CBr)CBr		inactive
CS(=O)(=O)c1ccc([C@@H](CC2CCCC2)C(=O)Nc2cnccn2)cc1Cl	50 µM (active)	
CN(C)CCOC(c1ccccc1)c1ccccc1	50 µM (active)	
CCCCC(CC)C(=O)O (stereo not given)		inactive
CCC(C)c1ccccc1O (stereo not given)		inactive
O=C(CCCN1CCC(O)(c2ccc(Cl)cc2)CC1)c1ccc(F)cc1	9.92 µM (active)	
O=C(c1ccccc1)c1ccccc1		inactive
CC(=O)Nc1ccc(O)cc1		inactive
CCCCc1oc2ccccc2c1C(=O)c1cc(I)c(OCCN(CC)CC)c(I)c1	9.27 µM (active)	
CCCCCCCCCCCCOS(=O)(=O)O	80.7 µM (active)	
Cc1[nH]nc2c1N=C(c1ccccc1Cl)c1cc([N+](=O)[O-])ccc1N2	7.35 µM (active)	
CCCCCCCCCCCCCCC		inactive
